Calls of active or inactive are those of the source. The calls were made as follows: active = hit-call score of the fitted dose curve at least 0.9, where 1 is the maximum; inactive = score below 0.9.
The compounds below were run on Intercellular Adhesion Molecule 1 (ICAM1), ICAM1 (gene 3383) (assay: BSK_KF3CT_ICAM1: BioMAP Diversity Plus: KF3CT Assay for Intercellular Adhesion Molecule 1 (ICAM1) Biomarker Activity (AID 2283067)). Settings: primary human keratinocytes with fibroblasts; actives raise or lower the signal.
Experimental: BSK_KF3CT is a cell-based, multiplexed-readout assay that uses keratinocytes and foreskin fibroblasts, a human skin primary cell co-culture, with measurements taken at 24 hours after chemical dosing in a 96-well plate.BSK_KF3CT_ICAM1 is an assay component measured in the BSK_KF3CT assay. It measures ICAM-1 antibody related to regulation of gene expression using ELISA technology.Data from the assay component BSK_KF3CT_ICAM1 was analyzed into 1 assay endpoint. This assay endpoint, BSK_KF3CT_ICAM1, was analyzed with bidirectional fitting relative to DMSO as the negative control and baseline of activity. Using a type of binding reporter, gain or loss-of-signal activity can be used to understand changes in the signaling as they relate to the gene ICAM1. Furthermore, this assay endpoint can be referred to as a primary readout, because this assay has produced multiple assay endpoints where this one serves a signaling function. To generalize the intended target to other relatable targets, this assay endpoint is annotated to the cell adhesion molecules intended target family, where the subfamily is Immunoglobulin CAM.
The levels of cell surface (or secreted, indicated by the prefix "s") biomarker endpoints were measured by ELISA. Overt cytotoxicity to cells in confluent adherent cultures (all systems other than the BT system) was assessed by measuring total protein levels using sulforhodamine B (SRB) staining in parallel cultures at the time of biomarker measurements, indicated as SRB endpoints. For proliferation assays for adherent cell types, individual cell types are cultured at sub-confluence and relative cell numbers quantified by SRB staining at time points optimized for each system (48 h: 3C and CASM3C systems; 72 h: BT and HDF3CGF systems; 96 h: SAg system). SRB was performed by staining cells with 0.1% SRB after fixation with 10% TCA and reading wells at 560 nm.Viability and proliferation of PBMC (T cells) was quantified by Alamar Blue reduction for the SAg and BT systems. For PBMC viability (referred to as PBMC Cytotoxicity within the assay endpoint names), cells were plated (75,000/well in a 96-well plate) and then chemical samples added for 1 h before addition of activators, SEB and TSST-1 (20 ng/mL final concentration each). Cells were incubated for 90 h. Then, Alamar Blue (20 uL/well) (Invitrogen, Cat DAL1100) was added for 6 h, and the plates were read with a fluorescence microplate reader at 546/580 nm (excitation/emission). For PBMC proliferation, cells were plated and activated as above but incubated for only 16 h prior to addition of Alamar Blue. Plates were read after 6 h.
With `CC1(C)C(C=C(Cl)Cl)C1C(=O)OC(C#N)c1cccc(Oc2ccccc2)c1` (stereo not given) the outcome was “inactive”.
For `CN/C(=N\[N+](=O)[O-])NCc1cnc(Cl)s1`, the outcome was “inactive”.
For `CCNC(=O)NC(=O)C(C#N)=NOC`, the outcome was “inactive”.
`COC(=O)NS(=O)(=O)c1ccc(N)cc1` was tested, and the outcome was “inactive”.
In the case of `COC(=O)c1c(C(F)F)nc(C(F)(F)F)c(C2=NCCS2)c1CC(C)C`, the outcome is reported as “inactive”.
`O=C(O)c1c(Cl)ccc2cc(Cl)cnc12` was tested, and the outcome was “inactive”.
`CC(C)=CC1C(C(=O)OCc2coc(Cc3ccccc3)c2)C1(C)C` (stereo not given) was tested, and the outcome was “inactive”.
`CC(C)N1C(=O)c2ccccc2NS1(=O)=O` was tested, and the outcome was “inactive”.
In the case of `COP(=O)(OC)O/C(C)=C/C(=O)N(C)C`, the outcome is reported as “inactive”.
`N#CN=C1SCCN1Cc1ccc(Cl)nc1` was tested, and the outcome was “inactive”.
`Cc1cc(C)nc(Nc2ccccc2)n1` was tested, and the outcome was “inactive”.
For `CC(C)Oc1cccc(NC(=O)c2ccccc2C(F)(F)F)c1`, the outcome was “inactive”.
For `CN=C=S`, the outcome was “inactive”.
`C=CCOC(=O)C(C)(C)OC(=O)c1cc(-n2c(=O)cc(C(F)(F)F)n(C)c2=O)ccc1Cl` was tested, and the outcome was “inactive”.
For `O=C1C2CC=CCC2C(=O)N1SC(Cl)(Cl)Cl` (stereo not given), the AC50 was 9.86 µM (active).
`Cc1ccc(N=CN(C)C=Nc2ccc(C)cc2C)c(C)c1` was tested, and the outcome was “inactive”.
For `COCc1cnc(C2=NC(C)(C(C)C)C(=O)N2)c(C(=O)O)c1` (stereo not given), the outcome was “inactive”.
In the case of `COc1cc(OC)nc(NC(=O)NS(=O)(=O)c2ncccc2OCC(F)(F)F)n1`, the outcome is reported as “inactive”.
`CCOc1nc(C(Cl)(Cl)Cl)ns1` was tested, and the outcome was “inactive”.
In the case of `CSC(=O)c1c(C(F)F)nc(C(F)(F)F)c(C(=O)SC)c1CC(C)C`, the outcome is reported as “inactive”.
`C=C(C)CN(CC)c1c([N+](=O)[O-])cc(C(F)(F)F)cc1[N+](=O)[O-]` was tested, and the outcome was “inactive”.
For `Clc1cccc(C(Cl)(Cl)Cl)n1`, the outcome was “inactive”.
For `COC(=O)N(C(=O)N1CO[C@@]2(C(=O)OC)Cc3cc(Cl)ccc3C2=N1)c1ccc(OC(F)(F)F)cc1`, the outcome was “inactive”.
For `CCC(C)n1c(=O)[nH]c(C)c(Br)c1=O` (stereo not given), the outcome was “inactive”.
For `CCOP(=S)(OCC)Oc1nc(Cl)n(C(C)C)n1`, the outcome was “inactive”.
With `CCN(CC)c1nc(C)cc(OP(=S)(OC)OC)n1` the outcome was “inactive”.
With `CCCN(CC)CC1COC2(CCC(C(C)(C)C)CC2)O1` (stereo not given) the outcome was “inactive”.
For `COc1ccc(-c2ccccc2)cc1NNC(=O)OC(C)C`, the outcome was “inactive”.
`Nc1cnn(-c2ccccc2)c(=O)c1Cl` was tested, and the outcome was “inactive”.
In the case of `COP(=S)(OC)Oc1ccc([N+](=O)[O-])c(C)c1`, the outcome is reported as “inactive”.
For `CO/N=C(/C1=NOCCO1)c1ccccc1Oc1ncnc(Oc2ccccc2Cl)c1F`, the outcome was “inactive”.
`Clc1nc(Cl)nc(Nc2ccccc2Cl)n1` was tested, and the outcome was “inactive”.
In the case of `OC(c1ccc(Cl)cc1)(c1ccc(Cl)cc1)C(Cl)(Cl)Cl`, the AC50 is reported as 11.6 µM (active).
`CC1(C)CCC(=Cc2ccc(Cl)cc2)C1(O)Cn1cncn1` (stereo not given) was tested, and the outcome was “inactive”.
In the case of `CNC(=O)Oc1cccc2ccccc12`, the outcome is reported as “inactive”.
`CCCCC(C#N)(Cn1cncn1)c1ccc(Cl)cc1` (stereo not given) was tested, and the outcome was “inactive”.
For `CC(C)N1C(=O)N(c2ccccc2)CSC1=NC(C)(C)C`, the outcome was “inactive”.
In the case of `COC(=O)NC(=S)Nc1ccccc1NC(=S)NC(=O)OC`, the outcome is reported as “inactive”.
With `COc1cc(Cl)c(OC)cc1Cl` the outcome was “inactive”.
With `CS(=O)(=O)c1ccc(C(=O)C2C(=O)CCCC2=O)c([N+](=O)[O-])c1` the outcome was “inactive”.

Source: PubChem BioAssay (EPA / NIEHS)
